Source: article PMC10812921, “Transcriptional Coactivator BOB1 (OBF1, OCA-B) Modulates the Specificity of DNA Recognition by the POU-Domain Factors OCT1 and OCT2 in a Monomeric Configuration”

How the values were obtained:
[1] = biological target: POU1 (OCT1 POU domain) (human, UniProt P14859 260-458); test: EMSA-SELEX-seq; no BOB1; 20 mM Tris-HCl pH 7.6, 140 mM NaCl, 10% glycerol, 0.5 mM EDTA, 0.05% Triton X-100, 0.1 mg/mL BSA, 0.1 mg/mL poly(dI-dC), 5 mM DTT, room temperature, 20 min; high values mean tight binding; settings: protein: recombinant; dsDNA, one strand shown
POU1 (OCT1 POU domain), sequence (P14859 260-458): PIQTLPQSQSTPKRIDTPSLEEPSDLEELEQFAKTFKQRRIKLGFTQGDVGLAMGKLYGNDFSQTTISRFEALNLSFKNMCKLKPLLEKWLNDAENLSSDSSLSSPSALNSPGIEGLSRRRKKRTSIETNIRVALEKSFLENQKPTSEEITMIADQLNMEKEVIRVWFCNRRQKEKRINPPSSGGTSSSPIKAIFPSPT
Method in brief: (§1)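 A double-stranded random 35-nt library (300 ng, PCR-amplified) was incubated with 30 ng tagged POU-domain protein, with or without 28 ng coactivator protein, in 20 μL Tris–HCl pH 7.6 binding buffer for 20 min at RT. The proteins had been expressed in E. coli BL21, purified under denaturing conditions and renatured. Complex bands from native 6% PAGE were eluted and PCR-amplified over four rounds, then sequenced on Illumina. For binding preference, the percentage of sequenced 8-mers matching a motif pattern was calculated.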

[2] = biological target: T1, POU2 (OCT2 POU domain) (human, UniProt P09086 175-386); test: as above; settings: protein: recombinant; dsDNA, one strand shown
T1 sequence: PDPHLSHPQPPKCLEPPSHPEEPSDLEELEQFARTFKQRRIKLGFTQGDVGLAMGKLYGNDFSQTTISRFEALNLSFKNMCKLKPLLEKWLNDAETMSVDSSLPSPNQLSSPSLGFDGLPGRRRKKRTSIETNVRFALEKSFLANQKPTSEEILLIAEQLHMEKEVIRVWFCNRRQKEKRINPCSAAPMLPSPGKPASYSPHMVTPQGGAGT
Method in brief: as §1

[3] = biological target: POU1 (OCT1 POU domain);BOB1 (OBF1, OCA-B) (human;human, UniProt P14859;Q16633 260-458;1-256, |); test: EMSA-SELEX-seq; with BOB1 (ternary complex band); 20 mM Tris-HCl pH 7.6, 140 mM NaCl, 10% glycerol, 0.5 mM EDTA, 0.05% Triton X-100, 0.1 mg/mL BSA, 0.1 mg/mL poly(dI-dC), 5 mM DTT, room temperature, 20 min; high values mean tight binding; settings: protein: recombinant;recombinant; copies: 1;1; dsDNA, one strand shown
Method in brief: as §1

[4] = biological target: T2, POU2 (OCT2 POU domain);BOB1 (OBF1, OCA-B) (human;human, UniProt P09086;Q16633 175-386;1-256, |); test: as above; settings: protein: recombinant;recombinant; copies: 1;1; dsDNA, one strand shown
T2 sequence 1: T1 sequence
T2 sequence 2: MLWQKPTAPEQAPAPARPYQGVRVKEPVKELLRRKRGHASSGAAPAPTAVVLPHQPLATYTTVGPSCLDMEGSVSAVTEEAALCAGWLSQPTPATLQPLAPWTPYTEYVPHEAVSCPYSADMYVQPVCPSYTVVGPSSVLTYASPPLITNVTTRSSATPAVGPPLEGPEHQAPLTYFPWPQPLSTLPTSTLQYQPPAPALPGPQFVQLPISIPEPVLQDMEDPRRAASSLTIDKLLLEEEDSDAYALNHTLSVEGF
Method in brief: as §1

Row | Sequence | binding signal [1] | binding signal [2] | binding signal [3] | binding signal [4]
1 | AATCTAAG | 0.0553 % of ANNNNAAN 8-mers | 0.0587 % of ANNNNAAN 8-mers | 0.062 % of ANNNNAAN 8-mers | 0.0545 % of ANNNNAAN 8-mers
2 | ACCGTAAA | 0.0244 % of ANNNNAAN 8-mers | 0.0253 % of ANNNNAAN 8-mers | 0.0226 % of ANNNNAAN 8-mers | 0.0173 % of ANNNNAAN 8-mers
3 | ATCAGAAT | 0.085 % of ANNNNAAN 8-mers | 0.116 % of ANNNNAAN 8-mers | 0.0777 % of ANNNNAAN 8-mers | 0.0784 % of ANNNNAAN 8-mers
4 | ATAGTAAT | 0.116 % of ANNNNAAN 8-mers | 0.148 % of ANNNNAAN 8-mers | 0.0702 % of ANNNNAAN 8-mers | 0.0867 % of ANNNNAAN 8-mers
5 | ACAGTAAT | 0.0614 % of ANNNNAAN 8-mers | 0.0725 % of ANNNNAAN 8-mers | 0.0406 % of ANNNNAAN 8-mers | 0.0553 % of ANNNNAAN 8-mers
6 | AGCGTAAT | 0.0591 % of ANNNNAAN 8-mers | 0.0748 % of ANNNNAAN 8-mers | 0.0382 % of ANNNNAAN 8-mers | 0.0611 % of ANNNNAAN 8-mers
7 | AACCGAAG | 0.0172 % of ANNNNAAN 8-mers | 0.0201 % of ANNNNAAN 8-mers | 0.0168 % of ANNNNAAN 8-mers | 0.014 % of ANNNNAAN 8-mers
8 | ACAACAAC | 0.0187 % of ANNNNAAN 8-mers | 0.0104 % of ANNNNAAN 8-mers | 0.0133 % of ANNNNAAN 8-mers | 0.0124 % of ANNNNAAN 8-mers
9 | AAAAAAAC | 0.0583 % of ANNNNAAN 8-mers | 0.0593 % of ANNNNAAN 8-mers | 0.0784 % of ANNNNAAN 8-mers | 0.0512 % of ANNNNAAN 8-mers
10 | AGGCAAAA | 0.236 % of ANNNNAAN 8-mers | 0.136 % of ANNNNAAN 8-mers | 0.454 % of ANNNNAAN 8-mers | 0.204 % of ANNNNAAN 8-mers
11 | ACAGTAAA | 0.0481 % of ANNNNAAN 8-mers | 0.0414 % of ANNNNAAN 8-mers | 0.0531 % of ANNNNAAN 8-mers | 0.0338 % of ANNNNAAN 8-mers
12 | AGTACAAA | 0.0336 % of ANNNNAAN 8-mers | 0.0328 % of ANNNNAAN 8-mers | 0.0375 % of ANNNNAAN 8-mers | 0.0446 % of ANNNNAAN 8-mers
13 | ATTAGAAC | 0.0427 % of ANNNNAAN 8-mers | 0.0564 % of ANNNNAAN 8-mers | 0.0355 % of ANNNNAAN 8-mers | 0.0355 % of ANNNNAAN 8-mers
14 | AGGCTAAG | 0.0362 % of ANNNNAAN 8-mers | 0.0414 % of ANNNNAAN 8-mers | 0.0312 % of ANNNNAAN 8-mers | 0.0446 % of ANNNNAAN 8-mers
15 | ATCCTAAA | 0.0267 % of ANNNNAAN 8-mers | 0.0328 % of ANNNNAAN 8-mers | 0.0285 % of ANNNNAAN 8-mers | 0.0421 % of ANNNNAAN 8-mers
16 | AGAGAAAC | 0.0221 % of ANNNNAAN 8-mers | 0.0247 % of ANNNNAAN 8-mers | 0.0332 % of ANNNNAAN 8-mers | 0.0231 % of ANNNNAAN 8-mers
17 | ATATTAAA | 0.297 % of ANNNNAAN 8-mers | 0.365 % of ANNNNAAN 8-mers | 0.131 % of ANNNNAAN 8-mers | 0.14 % of ANNNNAAN 8-mers
18 | ACTATAAC | 0.0156 % of ANNNNAAN 8-mers | 0.0196 % of ANNNNAAN 8-mers | 0.023 % of ANNNNAAN 8-mers | 0.0239 % of ANNNNAAN 8-mers
19 | ACCATAAT | 0.082 % of ANNNNAAN 8-mers | 0.0967 % of ANNNNAAN 8-mers | 0.0367 % of ANNNNAAN 8-mers | 0.0495 % of ANNNNAAN 8-mers
20 | ACATCAAA | 0.0374 % of ANNNNAAN 8-mers | 0.0391 % of ANNNNAAN 8-mers | 0.0363 % of ANNNNAAN 8-mers | 0.0239 % of ANNNNAAN 8-mers
21 | ATTATAAC | 0.0713 % of ANNNNAAN 8-mers | 0.113 % of ANNNNAAN 8-mers | 0.0581 % of ANNNNAAN 8-mers | 0.057 % of ANNNNAAN 8-mers
22 | AAAGTAAG | 0.0641 % of ANNNNAAN 8-mers | 0.0685 % of ANNNNAAN 8-mers | 0.0851 % of ANNNNAAN 8-mers | 0.0834 % of ANNNNAAN 8-mers
23 | ATTCCAAG | 0.045 % of ANNNNAAN 8-mers | 0.0512 % of ANNNNAAN 8-mers | 0.032 % of ANNNNAAN 8-mers | 0.0446 % of ANNNNAAN 8-mers
24 | ACAGTAAG | 0.0328 % of ANNNNAAN 8-mers | 0.0253 % of ANNNNAAN 8-mers | 0.032 % of ANNNNAAN 8-mers | 0.0272 % of ANNNNAAN 8-mers
25 | AATGTAAG | 0.104 % of ANNNNAAN 8-mers | 0.106 % of ANNNNAAN 8-mers | 0.089 % of ANNNNAAN 8-mers | 0.0958 % of ANNNNAAN 8-mers
26 | ATGAAAAG | 0.135 % of ANNNNAAN 8-mers | 0.106 % of ANNNNAAN 8-mers | 0.175 % of ANNNNAAN 8-mers | 0.0867 % of ANNNNAAN 8-mers
27 | ATTGGAAT | 0.141 % of ANNNNAAN 8-mers | 0.18 % of ANNNNAAN 8-mers | 0.0968 % of ANNNNAAN 8-mers | 0.0966 % of ANNNNAAN 8-mers
28 | ACCAGAAC | 0.013 % of ANNNNAAN 8-mers | 0.0127 % of ANNNNAAN 8-mers | 0.0129 % of ANNNNAAN 8-mers | 0.0223 % of ANNNNAAN 8-mers
29 | AGGCGAAA | 0.0389 % of ANNNNAAN 8-mers | 0.0357 % of ANNNNAAN 8-mers | 0.0386 % of ANNNNAAN 8-mers | 0.0363 % of ANNNNAAN 8-mers
30 | ATGAGAAA | 0.0755 % of ANNNNAAN 8-mers | 0.0765 % of ANNNNAAN 8-mers | 0.0738 % of ANNNNAAN 8-mers | 0.0792 % of ANNNNAAN 8-mers
